From PubChem BioAssay AID493240 (Broad Institute, 2011) come the findings set out here.

The campaign covered roughly 1,300 compounds. About 270 (21%) were called active. No rule for the calls is given here. Not all results are given here. Measured potencies and affinities stand elsewhere.

The test can be described thus: cytotoxicity in parental SK-MEL-5 melanoma cells – cell-based, CellTiter-Glo, cherry-picked, set 3, orthogonal assay for MITF inhibitor project, dose response (AID 493240). The settings on record: SK-MEL-5 viability, ATP luminescence (CellTiter-Glo), 24 h; series mostly up to 35 µM. A general note: Cellular ATP, detected with luciferase, serves as a proxy for viable cell number.
On to `Cc1ccc(SCCSc2ncccn2)cc1`, for which the result was inactive.

Take `O=C(O)C1CCN(C(=O)OCc2ccccc2)CC1`: the result was inactive.

With `COc1cc(C2C(C#N)=C(N)Oc3cc(N(C)C)ccc32)cc2c1OCO2` (stereo not given), the result was inactive.

As for `O=C(O)c1cc2ccccc2c(N=Nc2cccnc2)c1O`, the result was inactive.

Turning to `Cc1cc(C)c2c(N)c3cccc(C)c3nc2n1`, the result was inactive.

With `CC(=O)Nc1ccc(-c2nc3ccccc3o2)cc1`, the outcome was inactive.

As for `OCCNc1c2ccccc2nc2ccccc12`, the result was inactive.

For `Cc1nn2c(N)c(-c3ccccc3)cnc2c1-c1ccccc1`, the outcome was inactive.

Regarding `COc1ccc(-c2nc(-c3ccncc3)no2)cc1OC`, the outcome was inactive.

For the molecule `C=Cc1ncc(OC)c2c1[nH]c1ccccc12`, the result was inactive.

Regarding `Cc1ccc(NC(=O)CN(C)C(=O)Cn2ncc(Cl)c(Cl)c2=O)cc1`, the result was inactive.

With `O=C(/C=C/NNC(=O)c1ccccc1)c1ccc([N+](=O)[O-])cc1`, the outcome was inactive.

Take `COc1ccc(/C=C/c2cc(C(F)(F)F)on2)cc1`: the outcome was inactive.

Take `O=[N+]([O-])c1ccc(-n2nnnc2-c2ccccc2)c([N+](=O)[O-])c1`: the result was inactive.

In the case of `O=C(N/N=C/c1ccc([N+](=O)[O-])o1)c1cc2ccccc2o1`, the outcome was inactive.

With `Cc1cc(C(=O)N/N=C/c2ccc([N+](=O)[O-])o2)c(C)o1`, the outcome was inactive.

Turning to `Cc1cc(C)cc(OCC(=O)N/N=C/c2ccc([N+](=O)[O-])o2)c1`, the result was inactive.

For the molecule `O=C(CNc1ccc2ccccc2c1)N/N=C/c1ccc([N+](=O)[O-])o1`, the result was inactive.

Consider `Cc1ccc(OCC(=O)N/N=C/c2ccc([N+](=O)[O-])o2)cc1`, for which the outcome was inactive.

Take `Cc1ccccc1OCC(=O)N/N=C/c1ccc([N+](=O)[O-])o1`: the result was inactive.

As to `CCN(CC)S(=O)(=O)c1cccc(C(=O)N/N=C/c2ccc([N+](=O)[O-])o2)c1`, the result was inactive.

As for `O=C(CNc1cccc([N+](=O)[O-])c1)N/N=C/c1ccc([N+](=O)[O-])o1`, the outcome was inactive.

In the case of `O=c1c2ccccc2cnn1CCOc1ccccc1`, the result was inactive.

On to `CC(C)c1nnc(NC(=O)CCC2CCCCC2)s1`, for which the result was inactive.

With `c1cc(CSc2nnc(-c3ccc4c(c3)OCO4)o2)ccn1`, the result was inactive.

Take `COCCNC(=O)/C(C#N)=C/c1cccc(/C=C(\C#N)C(=O)NCCOC)c1`: the result was inactive.

`Cc1ccc(C2=NN(C(=O)CCl)C(c3cccs3)C2)o1` (stereo not given): the result was inactive.

With `Cc1ccc([N+](=O)[O-])cc1N1C(=O)CS/C1=N\NC(=O)c1cccnc1`, the result was inactive.

Turning to `CC(=O)COc1ccc2cc(-c3ccccc3)c(=O)oc2c1`, the outcome was inactive.

Take `O=[N+]([O-])c1ccccc1OCCOc1ccccc1[N+](=O)[O-]`: the result was inactive.

Regarding `CCOC(=O)C1(Cc2ccccc2)CCCN(CCCn2cccn2)C1` (stereo not given), the result was inactive.

As for `CN(Cc1ccccc1)C1=CC(=[N+]2CCCCC2)CC(C)(C)C1`, the outcome was inactive.

With `O=C(NCCNc1ccccc1[N+](=O)[O-])c1cc(F)c(F)cc1Cl`, the result was inactive.

With `N#CC(C#N)=C1C=CC=CN1/C(=C\c1ccco1)C(=O)c1ccc(Br)cc1`, the outcome was inactive.

Take `CC(C)N1C(=O)S/C(=C\c2ccc(-c3ccc(Cl)c(C(=O)O)c3)o2)C1=O`: the outcome was inactive.

Consider `Cc1cn(CCC(=O)Nc2ccccc2N2CCOCC2)c2ccccc12`, for which the result was inactive.

With `Fc1ccccc1-c1nc(-c2ccncc2)no1`, the result was inactive.

Take `Clc1cccc(-c2nc(-c3ccccn3)no2)c1`: the outcome was inactive.

Take `C/C(=N/NC(=O)C(O)(c1ccccc1)c1ccccc1)c1ccc([N+](=O)[O-])o1`: the result was inactive.

For `O=C(Nc1ccc2nc3n(c(=O)c2c1)CCCC3)c1cc([N+](=O)[O-])ccc1F`, the outcome was inactive.

As for `O=C(c1ccc([N+](=O)[O-])s1)N1CCN(c2ccccn2)CC1`, the outcome was inactive.

On to `CCN(CC(=O)Nc1ccc2c(c1)OCCO2)C(=O)c1ccc([N+](=O)[O-])s1`, for which the outcome was inactive.

For the molecule `Cc1c(C#N)c(NC(=O)CCl)n(Cc2cccs2)c1C`, the result was inactive.

As to `O=C(/C=C/c1ccc2c(c1)OCO2)N1CCCCC1`, the outcome was inactive.

For the molecule `Cc1ccccc1NCc1nc2ccccc2n1C`, the outcome was inactive.

With `Cc1ccc(C(=O)N/C(=C\c2ccc(-c3ccccc3[N+](=O)[O-])o2)C(=O)NCCN(C)C)cc1`, the result was inactive.

Regarding `O=C(NC(=S)NCc1ccccc1)c1ccccc1`, the result was inactive.

Consider `O=C(NCC1CCCO1)c1cc(-c2ccc(Cl)cc2Cl)on1` (stereo not given), for which the result was inactive.

As for `CCOc1ccc2cc(C#N)c(SCC(=O)OC)nc2c1`, the result was inactive.

As for `Cc1ccc2nc(-c3ccncc3)[nH]c2c1`, the outcome was inactive.

For `Cn1nnnc1Sc1ncnc2scc(-c3cccc(F)c3)c12`, the result was inactive.

With `CN(C)c1ccc(-n2cccc2/C=C/[N+](=O)[O-])cc1`, the result was inactive.

Take `Cc1ccc(/C=c2/sc3n(c2=O)CCCN=3)o1`: the outcome was inactive.

Regarding `Cc1ccc(C(=O)NC2=NCCS2)cc1Cl`, the outcome was inactive.

With `Nc1nnc(/C=C/c2ccccc2Cl)s1`, the outcome was inactive.

On to `CCOC(=O)N1CCC(NC(=O)C2CCCN(Cc3nc(-c4cccc(C)c4)oc3C)C2)CC1` (stereo not given), for which the outcome was inactive.

With `COc1cc(CN2CCC(C(=O)NCCC(C)C)CC2)ccc1OCc1ccccc1`, the outcome was inactive.

`CC1CCN(Cc2nc(-c3ccc(Cl)cc3)no2)CC1`: the outcome was inactive.

In the case of `CC(C)c1ccc(C(=O)Nc2cccnc2)cc1`, the result was inactive.

On to `Cc1cccc(NC(=O)c2cnn(-c3ccccc3)c2C)c1C`, for which the outcome was inactive.

For `CCOc1ccccc1NC(=O)C1C2CCC(O2)C1C(=O)O` (stereo not given), the result was inactive.

As for `N#Cc1c(NC(=O)CSc2ncn[nH]2)sc2c1CCCCC2`, the outcome was inactive.

As to `COC(=O)c1ccc(COc2ccc(C)cc2[N+](=O)[O-])o1`, the result was inactive.

As for `CCCOc1ccc(C(=O)Nc2ccc3c(c2)OCCO3)cc1`, the outcome was inactive.

For the molecule `CCOC(=O)c1ccc(NC(=O)CC2SCCNC2=O)cc1` (stereo not given), the result was inactive.

Turning to `O=C(Nc1ccccc1N1CCOCC1)c1ccc([N+](=O)[O-])s1`, the result was inactive.

As to `O=C(Nc1ccc(N2CCOCC2)cc1)c1cnsn1`, the result was inactive.

For `Cc1ccc(NC(=O)c2cc(N3C(=O)C=CC3=O)ccc2N2CCOCC2)cc1Cl`, the outcome was inactive.

In the case of `Cc1ccc(NC(=O)c2ccc([N+](=O)[O-])o2)cc1S(=O)(=O)N1CCOCC1`, the outcome was inactive.

For `CCOC(=O)c1ccc(NC(=O)c2ccnn2C)cc1`, the outcome was inactive.

`Cc1ccc(NC(=O)c2ccc(OCC3CCCO3)cc2)c(C)c1` (stereo not given): the result was inactive.

On to `C=CCC(Nc1ccccc1)C12C=CC(O1)C(C(=O)OC)=C2C(=O)OC` (stereo not given), for which the outcome was inactive.

`Cc1ccc(N2C(=O)c3ccc(N)cc3C2=O)cc1C`: the result was inactive.

As for `S=c1[nH]nc(-c2ccco2)n1/N=C/C(Cl)=C/c1ccccc1`, the result was inactive.

Regarding `CCCCC1C(=O)N(c2ccccc2)N(c2ccc(O)cc2)C1=O` (stereo not given), the result was inactive.

Take `CCOC(=O)CSc1nc2cc(OCC)ccc2cc1C#N`: the result was inactive.

For `Brc1ccc(-c2cn3cccnc3n2)cc1`, the outcome was inactive.

As to `O=C(NCc1ccco1)c1nc2c(nnn2Cc2ccccc2Cl)c(=O)[nH]1`, the outcome was inactive.

For the molecule `CC(NC(=O)c1ccc([N+](=O)[O-])o1)C12CC3CC(CC(C3)C1)C2` (stereo not given), the outcome was inactive.

As for `C=C1C(=O)O[C@@H]2[C@H]1[C@@H](OC(=O)/C(C)=C/C)C/C(C)=C\C(=O)/C=C(\C)[C@@H]2O`, the result was inactive.

For `CCN(CCO)c1ccc(N=Nc2cc(C)[nH]n2)cc1`, the result was inactive.

`CN(C)c1ccc(/C=C2\SC(=O)N(CCc3nnc(N)s3)C2=O)cc1`: the outcome was inactive.

Consider `COc1ccc(-c2nc(-c3ccccc3OC)no2)cc1OC`, for which the outcome was inactive.

For `O=C(Cn1ncc(Cl)c(Cl)c1=O)N1CCN(Cc2ccccc2)CC1`, the result was inactive.

For the molecule `Cc1ccc(NC(=O)Cn2ncc(Cl)c(Cl)c2=O)cc1S(=O)(=O)N1CCCCC1`, the outcome was inactive.

On to `O=C(Cn1ncc(Cl)c(Cl)c1=O)NCC1CCCCC1`, for which the result was inactive.

Take `CC(C)(C)C(=O)Cn1ncc(Cl)c(Cl)c1=O`: the outcome was inactive.

Take `Cc1cc(Br)ccc1NC(=O)CNC(=O)Cn1ncc(Cl)c(Cl)c1=O`: the result was inactive.

Consider `O=C1CN(C(=O)Cn2ncc(Cl)c(Cl)c2=O)c2ccccc2N1`, for which the result was inactive.

Turning to `Cc1ccc(CC(=O)Nc2ccc(Cl)cn2)cc1`, the outcome was inactive.

For `C1CCC(C(CC2CCCCN2)C2CCCCC2)CC1` (stereo not given), the result was inactive.

`OCc1ccc(N=Nc2ccccc2)cc1`: the result was inactive.

For the molecule `COc1cc(-c2nnc(-c3ccco3)o2)ccc1OCc1ccccc1`, the result was inactive.

Turning to `Cc1ccc2nc(C)cc(Nc3ccc([N+](=O)[O-])cc3)c2c1`, the result was inactive.

On to `CCOc1cccc(C(=O)NC2=NCCS2)c1`, for which the outcome was inactive.

`COc1ccc(C)cc1Nc1nc(N)c2cc(OC)c(OC)cc2n1`: the outcome was inactive.

Consider `O=C(O)c1cc(N/N=C/C(Cl)=C/c2ccccc2)ccc1Cl`, for which the result was inactive.

Consider `Cc1ccc(C(=O)Nc2nc3ccc(Cl)cc3s2)o1`, for which the result was inactive.

With `Cc1ccc(-c2n[nH]c(=O)c3ccccc23)cc1S(=O)(=O)NCC1CCCO1` (stereo not given), the result was inactive.

Take `O=C(Nc1ccc2nn(-c3ccccc3)nc2c1)c1ccco1`: the result was inactive.

In the case of `CCOc1ccc(-c2nnc(-c3cccs3)o2)cc1OCC`, the result was inactive.

With `Cn1cc(C(=O)N/N=C/c2c(O)ccc3ccccc23)ccc1=O`, the result was inactive.

On to `C/C(=N/Nc1nc(C)c(C)s1)c1cccc([N+](=O)[O-])c1`, for which the result was inactive.

`O=[N+]([O-])c1cc(Cl)cc(/C=N\Nc2ccccn2)c1O`: the outcome was inactive.

As for `CCCOc1ccc(-c2c(=O)n(O)c3ccccc3[n+]2[O-])cc1`, the outcome was inactive.

Regarding `Cc1ccc2oc(=O)n(CCCOc3ccccc3)c2c1`, the outcome was inactive.

As to `CCOc1ccc(-c2noc(CCC(=O)O)n2)cc1`, the result was inactive.

For `COc1cccc(C(=O)N/N=C(/c2ccccc2)c2ccccn2)c1`, the result was inactive.

On to `O=C(Nc1ccc(F)cc1)c1nc(S(=O)(=O)Cc2ccccc2)ncc1Cl`, for which the result was inactive.

For the molecule `O=C(Nc1ccc2ncccc2c1)c1ccccc1Br`, the outcome was inactive.

Regarding `CS(=O)(=O)c1ncc(Cl)c(C(=O)Nc2ccc(N3CCOCC3)cc2)n1`, the outcome was inactive.

`CC(=O)Nc1ccc(NC(=O)c2nc(S(=O)(=O)Cc3ccccc3)ncc2Cl)cc1`: the outcome was inactive.

For the molecule `COc1ccc(/C=N/N=C2/SCC(=O)N2Cc2ccccc2)cc1`, the result was inactive.

Take `Cc1ccc(C)c(S(=O)(=O)N2CCN(Cc3ccc(O)c4ncccc34)CC2)c1`: the result was inactive.

Turning to `CC1CCCC(NC(=O)NC(=O)CCl)C1C` (stereo not given), the result was inactive.
